aSyn UTR act: Activators via SNCA 5'UTR binding, MLPCN | 300,000 tested, 7.1% active | activity score, % (tested at 7.5 µM), hits read low | alpha-synuclein 5'UTR reporter, activators screen; in the data active means activity score below about -60%
Numbers without * were called inactive. These entries were drawn from the full list.

SMILES | aSyn UTR act
C/C(=N\Nc1nc2c(s1)CCCC2)c1ccc(Cl)cc1 | -100*
Cc1cccc(NC(=O)Nc2cccc(C)n2)n1 | -95*
O=c1cc(-c2ccccc2F)oc2ccccc12 | -111*
Cc1ccc(O)c(-c2cc(-c3cccc(Br)c3)n[nH]2)c1 | -97*
CCCCCCc1cc2cc(C(=O)Nc3cccc(OC)c3)c(=O)oc2cc1O | 63
COc1ccc(NC(=O)Nc2ccc(Br)cn2)cc1 | -146*
CN(CCc1ccccc1)C(=O)c1cc(COc2ccc(F)cc2Cl)on1 | -82*
Cc1cccc(N=Nc2cn[nH]c2-c2ccco2)c1 | -125*
Cc1c(Br)c(O)c(Br)c(O)c1/C=N/n1c(-c2ccccc2)n[nH]c1=S | 62
C/C(=N\NC(=O)C1CC1)c1ccc(NC(=O)c2ccc(Br)o2)cc1 | -110*
Cc1csc2nc(CSc3ccc(Cl)cc3)cn12 | -103*
CCCC(C(=O)Nc1ccc2c(C)cc(=O)oc2c1)c1ccccc1 (stereo not given) | -66*
Cc1ccc(OCC(=O)Nc2ccccc2F)cc1C | -178*
Cc1ccsc1C(=O)OCC(=O)N1CCc2ccccc2C1 | -126*
Nc1c(-c2ccccc2)cnc2cc(-c3ccccc3)nn12 | -121*
COc1ccccc1OCc1cc(C(=O)N2CC3C[C@@H]4CC2C[C@H](C3)C4)no1 | -120*
Cc1occc1C(=O)N/N=C/c1ccccc1[N+](=O)[O-] | -121*
Brc1ccc(-c2nnc(-c3cccc(Br)c3)o2)cc1 | -127*
CCOc1ccc(OCc2ccc(C(=O)N/N=C(\C)c3ccccn3)cc2)cc1 | 64
COc1ccccc1N1CCN(Cc2cc(Br)c(O)c3ncccc23)CC1 | 77
O=C(CCl)Nc1ccc2c(c1)OCO2 | -90*
Cc1cc(C)n(-c2nc(NCCN(C)C)c3c4c(sc3n2)CCCC4)n1 | 116
O=C(Nc1ccc(Cl)cc1Cl)c1ccc2c(=O)n3c(nc2c1)CCC3 | -159*
Cc1nc(-c2ccc(C(=O)Nc3ccc(F)cc3)cc2)cs1 | -109*
COc1ccc(NS(=O)(=O)c2cc(NC(=O)c3ccc(C)o3)ccc2N2CCCCC2)cc1 | -62*
SMILES | aSyn UTR act
COc1cc(/C=N/NC(=O)CC2(C)OCCCO2)ccc1OCc1ccc(Cl)cc1Cl | -70*
O=C(CSc1nnc2sc3ccccc3n12)c1ccco1 | -118*
O=C(Nc1cccc2ccccc12)c1cnccn1 | -96*
Cc1ccc(-c2nnc(CSc3nnc(C)s3)o2)cc1 | -79*
O=C(c1cc(COc2ccc(F)cc2Cl)on1)N1C[C@H]2CC[C@H]1C2 | -164*
c1ccc(CSc2ccc(-c3cccnc3)nn2)nc1 | -78*
O=C(Nc1ccccc1F)c1ccc2snnc2c1 | -77*
CC(C)(C)C(=O)c1cnc(Nc2ccccc2Cl)s1 | -146*
COc1cccc(NC(=S)NCc2cccs2)c1 | -72*
C/C(=N\NC(=O)CSCc1ccc(Cl)cc1)c1ccc(NC(=O)c2ccccc2)cc1 | -137*
CC1CCC/C=C/C(=O)c2c(O)cc(O)cc2CC(=O)O1 (stereo not given) | -153*
COc1ccc(-n2ncc(Cl)c(Cl)c2=O)cc1 | -155*
c1ccc2sc(N3CCOCC3)nc2c1 | -65*
Cc1cc(C)n2nc(-c3ccccc3)cc2n1 | -97*
O=C1CSC2=NCN(c3ccc4c(c3)OCO4)CN12 | -147*
COc1cccc(C(=O)Nc2cccc(C(C)=O)c2)c1 | -114*
O=C(NCCc1ccccc1)c1cnc2ccccc2n1 | -99*
CCc1nnc(NC(=O)c2ccc3c(c2)C(=O)N(CC(C)C)C3=O)s1 | -88*
COc1ccccc1N(Cc1ccccc1)S(=O)(=O)c1cccc(C(=O)Nc2ccc(C(C)=O)cc2)c1 | -88*
CCc1nnc(NC(=O)c2oc3cc(C)c(C)cc3c2C)s1 | -102*
Cc1nc(-c2ccccc2)nc2[nH]c(=O)n(-c3ccccc3)c(=O)c12 | -93*
O=C(NCCc1ccc(F)cc1)c1ccc2c(=O)n3c(nc2c1)CCC3 | -71*
Cc1ccc(NC(=O)C2OCCc3ccccc32)cc1C (stereo not given) | -62*
CCN(CC)c1ccc(-n2cc3c(=O)n(C)c(=O)n(C)c3c2)cc1 | -118*
CCOc1cccc(C(=O)Nc2cccc(-c3nnc(-c4ccccc4)o3)c2)c1 | -77*
SMILES | aSyn UTR act
COc1ccccc1NC(=O)C(=O)N/N=C/c1ccc([N+](=O)[O-])s1 | -138*
COc1ccc(/C(C)=N/Nc2ncc(Cl)cc2Cl)c(O)c1 | -92*
O=c1[nH]c(CN2CCN(C/C=C/c3ccccc3)CC2)nc2ccccc12 | -72*
CC(=O)c1c(C)[nH]c(C(=O)OCCOc2ccccc2)c1C | 67
COc1ccc(NC(=S)NC(=O)c2ccccc2Cl)cc1 | -130*
Cc1cc(C(=O)C(C)Sc2cccc[n+]2[O-])c(C)n1-c1ccc(Cl)cc1 (stereo not given) | -82*
Cc1ccc(NC(=O)c2cc(N(C)C)ccc2[P+](=O)O)cc1 | -154*
Cc1ccc(C(=O)C(C(=O)/C=C/c2ccccc2)=C2SCCCS2)cc1 | -102*
